High-throughput results as filed in PubChem BioAssay.
Rows were chosen to be rich in hits. Some 1.1% of all compounds tested hit in one or more screens of this group.
rTrxR1 inhibitor = inhibitors of rat thioredoxin reductase 1; 390,000 compounds, 1% hits; Potency, µM (titrated, usually from 114 µM), for the others: at the top dose activity change, negative = inhibition, most hits filed as inhibitors; recombinant rTrxR1, NADPH fluorescence consumption, selenite substrate; O89049; also: potency is read from the fitted curve at half-maximal effect; nearly all actives have a fitted effect of over 65% in size
Target sequence (O89049 whole entry, looked up): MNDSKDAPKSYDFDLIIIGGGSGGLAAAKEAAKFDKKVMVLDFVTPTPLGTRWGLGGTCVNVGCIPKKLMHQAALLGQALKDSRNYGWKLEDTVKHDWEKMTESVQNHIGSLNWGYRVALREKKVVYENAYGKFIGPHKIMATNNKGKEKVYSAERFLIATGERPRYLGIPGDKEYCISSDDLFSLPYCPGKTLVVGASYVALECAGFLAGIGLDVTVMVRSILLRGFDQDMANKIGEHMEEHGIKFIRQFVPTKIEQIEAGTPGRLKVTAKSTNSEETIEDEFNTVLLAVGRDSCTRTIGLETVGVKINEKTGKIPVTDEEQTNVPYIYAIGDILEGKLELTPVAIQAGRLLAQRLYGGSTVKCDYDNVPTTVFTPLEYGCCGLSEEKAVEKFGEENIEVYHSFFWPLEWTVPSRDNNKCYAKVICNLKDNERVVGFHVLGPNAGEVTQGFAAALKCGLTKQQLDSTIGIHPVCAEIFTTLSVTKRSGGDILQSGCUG
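Rat TrxR1 (90 nM in the dispensed reagent) was pre-reduced with 400 uM NADPH for 5 min at room temperature, then incubated with compound for 15 min. After 400 uM selenite was added, NADPH fluorescence (Ex 340/Em 450 nm) was followed for 8 min.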
GALK inh = galactokinase (human) inhibition; P51570; Purified GALK, Kinase-Glo residual ATP luminescence; Potency, µM (highest dose often 57.5 µM), for inactives: at the highest dose activity change, negative = inhibition, hits mostly inhibitors; 270,000 compounds, 0.007% hits; AID 1868; also: potency is read from the fitted curve at half-maximal effect
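GALK at 5 nM final was combined with compound, 35 uM ATP and 100 uM galactose in HEPES pH8.0 with MgCl2 and DTT. The reaction ran one hour at room temperature before luminescent ATP detection.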
TrxR1 substrate = rat thioredoxin reductase 1 substrate activity; AID 588456; 390,000 compounds, 0.01% hits; purified TrxR1 substrate turnover, NADPH consumption readout; O89049; Potency, µM (series often up to 114 µM), without a hit: top-dose activity change, negative = substrate turnover; also: potency is read from the fitted curve at half-maximal effect; nearly all actives have a fitted effect of over 50% in size
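Rat TrxR1, dispensed at 90 nM, was prereduced with 400 uM NADPH (final) for 5 min at ~22 deg C, then incubated with compound 15 min before 400 uM selenite. A first-read NADPH fluorescence drop versus no-compound background flagged substrates.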
PI4K2A inh = inhibitors of human PI4K2A | Q9BTU6 | 420,000 compounds, 0.13% hits | AID 1346378 | activity change, negative = inhibition, % at 76.9 µM | purified PI4K2A, ADP-Glo luminescence, 1 h; stronger effect = lower value; in the data active = activity change below about -50%; inconclusive = mostly about -30% to -49%;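 also: -100% = wells without enzyme as full effect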
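In this quantitative HTS, ADP production by PI4K2A was quantified luminescently after 1 h at ambient temperature; 100 microM adenosine served as plate-quality control.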
* hit, by the source's call; ? = inconclusive; / = not tested or not shown; ! = not active in a repeat; [ ] = remark or other dose. Unless noted, calls follow the shape of the dose curve; as a rule, active = well fitted curve in the direction sought with a large enough effect; inconclusive = small, poorly fitted or top-dose-only effect, or another doubt; inactive = no such curve, though single readings can be large; an effect the other way counts as inactive or inconclusive. Unless noted, % is scaled to controls: 0 for no effect and ±100 for the full control effect.

SMILES	rTrxR1 inhibitor	GALK inh	TrxR1 substrate	PI4K2A inh
CCOC(=O)N1CC=C2C(C#N)=C(N)C(C#N)(C#N)[C@H](c3ccc(OC(C)C)c(OCC)c3)[C@H]2C1	?	-2.9%	3.3%[57.1 µM]	5.1
CN1CCN(C(c2cccnc2)c2ccc3cccnc3c2O)CC1 (stereo not given)	5.01µM*	-2.9%	7.7%	-5.5
Cc1nc(S(=O)(=O)c2ccc(Cl)cc2)c(N(C)C)o1	3.98µM*	-2.1%	5.6%	-1.5
N#C/C(=C\c1ccc([N+](=O)[O-])o1)C(=O)Nc1ccc(F)cc1	3.16µM*	2.1%	7.2%	-17.5
O=C1CSc2ccc(S(=O)(=O)CCC(=O)NC3CCCCC3)cc2N1	14.1µM*	0.7%	2.9%	3.5
COc1ccc(/C=C/c2nc3ccccc3n2C)cc1	8.8%[57.1 µM]	18.6%	18.3%[57.1 µM]	-88.0*
Cc1cccc(NC(=O)CSc2ccc(-c3ccccn3)nn2)c1C	20.6%[57.1 µM]	-1.1%	7.5%[57.1 µM]	-19.6
CCN(CC)c1ccc(NC(=O)CCS(=O)(=O)c2cccc3nsnc23)c(C)c1	79.4µM*!	1.4%	-3.5%	-0.6
Cn1c(C(c2cc3ccccc3n2C)c2cc3ccccc3n2C)cc2ccccc21	-25.7%	/	-0.3%	/
Cc1nn(C)c(C(=O)Sc2ccccc2)c1[N+](=O)[O-]	?	3.8%	-19.8%	29.4
COc1ccc2c(c1)CCc1c(C(=O)NCc3ccco3)noc1-2	-11.0%	-4.0%	6.0%	-4.4
O=S(=O)(O)c1cc(O)c2c(O)c(N=Nc3cc(Cl)ccc3O)c(S(=O)(=O)O)cc2c1	-11.6%	15.6%	-15.0%	-52.6*
Cc1c([N+](=O)[O-])nnn1-c1cc(Cl)cc(Cl)c1	15.8µM*	6.7%	7.9%	-0.9
COc1ccc(C(=O)N/C(=C\c2ccco2)C(=O)OCc2ccco2)cc1	-79.8%	/	-22.3%[57.1 µM]	0.8
CCN(CC)CCOC(=O)/C=C/c1ccccc1	13.2%	0.6%	-2.2%	-2.2
Cc1cccc(OC(=O)c2cccnc2)c1C	7.6%	-4.4%	-6.4%	-6.3
C[C@@H]1CN([C@@H](C)CO)C(=O)c2cc(Br)cnc2O[C@H]1CN(C)Cc1cccc(C(=O)O)c1	/	/	/	0.4
Clc1cccc(CSc2nnc(-c3cccnc3)n2Cc2ccco2)c1	-32.8%	-0.2%	-6.1%	-8.8
O=C1CCCC2=C1C(c1ccc(Br)cc1)c1c([nH]c(=S)[nH]c1=O)N2 (stereo not given)	?	0.9%	-7.4%	-7.5
CCOC(=O)C(C(=O)OCC)C(=O)c1cccc2ccc3ccccc3c12	/	/	/	2.5
O=C(CSc1ccc(-c2ccco2)nn1)N1CCCC1	44.7µM*	3.1%	2.0%	-8.6
CCCOc1ccc2cc(-c3ccccn3)c(=O)oc2c1	372.0%	8.7%	620.0%	-61.0*
COc1cc(C=Nn2c(-c3ccccc3F)n[nH]c2=S)ccc1OCc1ccccc1	/	/	/	43.9
O=C1NC(=Nc2ccccc2)S/C1=C\C=C\c1ccco1	79.4µM*	0.5%	-11.4%	?
CCCn1c(CN2CCN(C(=O)c3ccco3)CC2)nc2cc(S(=O)(=O)N(C)C)ccc21	20µM*	/	5.2%	-7.8
SMILES	rTrxR1 inhibitor	GALK inh	TrxR1 substrate	PI4K2A inh
O=C(CCl)N1CCN(C(=O)C2COc3ccccc3O2)CC1 (stereo not given)	28.2µM*	/	4.5%	9.3
Cc1ccccc1NC(=O)CC1NCCNC1=O (stereo not given)	5.4%	/	4.5%	-2.7
Cc1ccc(NC(=O)CCS(=O)(=O)c2cccc3nsnc23)c(C)c1	1.9%	/	-3.8%	-0.6
O=C(O)c1ccc(N/N=C/C2=C(N3CCOCC3)C(=C\c3ccccc3)/CC2)cc1	-27.5%	4.2%	-5.9%	-17.1
CCOC(=O)N1CCN(Cc2c(O)ccc3ccccc23)CC1	12.6µM*	7.1%	10.7%	60.7
Cc1ccccc1CS(=O)(=O)c1ccc(C(=O)N2CCC(C)CC2)cc1[N+](=O)[O-]	9.7%[57.1 µM]	-1.3%	7.1%	5.7
CC(C)CCNC(=O)CCS(=O)(=O)c1cccc2nonc12	56.2µM*	-1.9%	-2.7%	2.7
COc1ccc(S(=O)(=O)NCC(c2ccco2)S(=O)(=O)c2ccc(C)cc2)cc1C (stereo not given)	11.2µM*	/	0.5%[57.1 µM]	0.9
